# Experimental data as given in PubChem BioAssay (NCI).
# About 83,000 compounds went through this panel and 20% of them were active in at least one assay; those are over-represented in the sample as a whole.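 A percent growth of 40 corresponds to 60% growth inhibition; 0 means no net growth; -100 means all cells died. Active threshold: below 10.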 Values without a mark were called inactive. Calls of active or inactive are those of the source.
# Experiments:
# Assay in all cases: NCI-60 one-dose screen, 48 h (100 = growth as untreated, 0 = no growth, -100 = all killed)
# [1] = tested on: NCI-H226 lung; details: 10 µM
# [2] = tested on: NCI-H460 lung; details: 10 µM unless noted
# [3] = tested on: HOP-92 NSCLC; details: 10 µM unless noted
# [4] = tested on: NCI-H522 lung; details: 10 µM
# [5] = tested on: A549/ATCC NSCLC; details: 10 µM unless noted
# [6] = tested on: 786-0 renal; details: 10 µM unless noted
# [7] = tested on: COLO 205 colon; details: 10 µM unless noted
# [8] = tested on: HOP-62 NSCLC; details: 10 µM unless noted
# [9] = tested on: NCI-H322M lung; details: 10 µM unless noted
SMILES,growth [1],growth [2],growth [3],growth [4],growth [5],growth [6],growth [7],growth [8],growth [9]
COc1nc2c(cc1S(=O)(=O)c1ccccc1)CCc1c-2cnn1-c1ccccc1,87.2%,77.5%,22.1%,47.9%,57.7%,76.5%,96.3%,–,–
CCCC1=NNC(=O)C1,108%,–,90.7%,94%,95.9%,95.8%,99.3%,–,–
COc1nc2c(cc1S(=O)(=O)c1ccccc1)CCc1c-2cnn1-c1ccccc1Cl,51.8%,–,-1.3% (active),15.3%,47.1%,51.6%,70.4%,69.9%,–
Cc1cc[n+](CCc2ccccc2)cc1,102%,–,–,–,89.4%,–,–,–,–
COc1ccc(-n2ncc3c2ccc2cc(S(=O)(=O)c4ccccc4)c(=O)n(C)c23)cc1,52.6%,88.8%,37.2%,33.2%,86.8%,82.3%,108%,72.5%,–
O=[N+]([O-])c1cc2c(cc1Br)C1C(C3C2C(Cl)(Cl)C(Cl)=C(Cl)C3(Cl)Cl)C(Cl)(Cl)C(Cl)=C(Cl)C1(Cl)Cl (stereo not given),86.7%,–,100%,83.1%,95.7%,89.9%,110%,–,–
Cc1nc2cc(Nc3nc(N4CCCCC4)nc(N4CCOCC4)n3)ccc2n1Cc1ccccc1,28.4%,4.87% (active),-28.2% (active),37.9%,-0.889% (active),10.9%,41%,–,–
Cn1c2c(cc(S(=O)(=O)c3ccccc3)c1=O)CCc1c-2cnn1-c1cccc(Cl)c1,84.6%,101%,44.8%,–,85.6%,92.1%,97.9%,94.7%,–
O=C(O)CCN1CCN(c2cccc(Cl)c2)CC1,104%,106%,110%,127%,95.9%,104%,111%,–,–
CC(C)(C)CC(C)(C)N(CSc1ccc(Cl)cc1)CSc1ccc(Cl)cc1,45.2%,–,23.3%,-4.63% (active),10.6%,41%,75.6%,83.4%,–
O=S(=O)(Nc1ccc(Cl)c(Cl)c1)c1ccc(-c2cnc(C3CC3)o2)cc1,–,4.29% (active),48%,6.78% (active),25.5%,46.3%,–,24%,40.7%
COc1ccc(-c2c3c(N)c4c(nc3nc3c2c(C)nn3-c2ccccc2)CCCC4)cc1,86.9%,73.8%,28.9%,60.6%,76.6%,70.8%,73.4%,89.3%,–
C(=C\c1ccccc1)/CN1CCN(C(c2ccccc2)c2ccccc2)CC1,86.3%,–,62.5%,93.5%,88.7%,95.3%,101%,99.6%,–
O=C1/C(=C/c2ccc([N+](=O)[O-])cc2)Oc2ccc(O)cc21,–,40.9%,93.7%,75.4%,70.8%,96%,–,50.6%,106%
COc1cccc(-c2ccc3c(c2)C2CCN(Cc4ccccc4)C3C2)c1 (stereo not given),99.2%,93.5%,41%,55.1%,71.2%,77.4%,79.3%,72.2%,–
COc1ccc(/C=C(\C#N)c2ccc(OC)cc2)cc1,82.7%,50.9%,–,–,54.3%,90.1%,78.7%,67.1%,–
COc1ccc(OC)c2ncccc12,95.8%,108%,72.2%,84%,108%,102%,106%,90.2%,–
C=C(C)COC(=O)c1ccccc1C(=O)OCC1(C)CO1 (stereo not given),102%,108%,–,–,94.8%,105%,106%,102%,–
Cc1ccc2c(N/N=C\c3ccco3)cc(C)nc2n1,77.6%,–,40.4%,88.6%,46.4%,49.2%,8.81% (active),83.3%,–
CSc1nnc(-c2sc3nnc(-c4ccccc4)c(-c4ccccc4)c3c2O)o1,87.7%,56.7%,–,96.6%,80.5%,88.7%,110%,71.1%,–
CCOC(=O)c1cc2c(n(C)c1=O)-c1cnn(-c3ccc(OC)cc3)c1CC2,107%,–,104%,83.3%,98.2%,101%,109%,108%,–
Cc1nc2cc(Nc3nc(Nc4ccc(F)cc4)nc(N4CCN(C)CC4)n3)ccc2n1Cc1ccccc1,65%,3.42% (active),2.5% (active),-55.1% (active),7.21% (active),-83.1% (active),-55.5% (active),58.2%,–
COc1ccc(/C=N/NC(=O)c2cnn(CC(O)Cc3ccccc3)c2N)cc1OC1CCCC1 (stereo not given),–,98.5%,86.5%,92.7%,96.3%,97.9%,–,85.5%,103%
CCCCCCCCCCCC(=O)[O][Sn]([CH2]CCC)([CH2]CCC)[CH2]CCC,-66% (active),-55.2% (active),-95.7% (active),-96% (active),-91.1% (active),-99.7% (active),-78.2% (active),–,–
COc1cccc(OC(=O)c2ccccc2)c1OC(=O)c1ccccc1,109%,81.6%,40%,–,78%,101%,108%,61.7%,–
Cc1cc(Cl)c2c(Cl)ccc(Cl)c2n1,110%,111%,93.7%,83%,95.4%,101%,114%,102%,–
O=C(Nc1ccc(F)cc1)c1ccc(C(=O)Nc2ccc(F)cc2)cc1,99.5%,105%,105%,–,98.9%,98.8%,114%,98.2%,–

SMILES,growth [1],growth [2],growth [3],growth [4],growth [5],growth [6],growth [7],growth [8],growth [9]
Cc1nn(-c2ccccc2)c2nc3nc4c(c(N)c3c(-c3ccc(Cl)cc3)c12)CCCC4,83.4%,–,84.4%,90.6%,94.4%,86.9%,94.4%,106%,–
Nc1nc(N)c(N=Nc2c(Br)cc(S(N)(=O)=O)cc2Br)c(N)n1,91.9%,–,85%,97.9%,97.4%,106%,104%,103%,–
CC(=O)Nc1ccc(S(=O)(=O)N/N=C\c2ccc(Cl)c(Cl)c2)cc1,100%,101%,72.1%,–,93.8%,113%,109%,100%,–
CCOc1ccc(/C=N\N2CCCCCC2)cc1OCC,90.7%,106%,54.2%,–,106%,106%,84.2%,93.8%,–
CC1(C)N=C(N)N=C(N)N1c1cccc(/C=C/C=C/c2cccc([N+](=O)[O-])c2)c1,76.9%,21.3%,70.7%,–,28.2%,91.9%,29.7%,104%,–
CCCCCCCCCCCCCCNc1nc(CO)ncc1-c1ccc(C(F)(F)F)cc1,101%,105%,89.6%,–,98.9%,97.3%,108%,92.9%,–
CCN(CC)c1ccc2c(c1)OS(=O)(=O)N=C2,–,109%,85.4%,97.6%,106%,93%,–,99.9%,107%
COc1ccc(/C=N/OCC(O)CNCc2ccccc2)cc1OC1CCCC1 (stereo not given),–,102%,79.6%,105%,93.5%,89.5%,–,93.5%,97.2%
COc1ccc(-c2c3c(N)c4c(nc3nc3c2c(C)nn3-c2ccccc2)CCCCC4)cc1,99.4%,–,32.2%,50.2%,81.3%,79.2%,74.3%,84.6%,–
CSc1ccc(OC(C)=O)cc1C,98.3%,104%,97.2%,105%,101%,98.1%,104%,79.4%,–
N#CCCN1CCN(CCC#N)C1=S,112%,103%,–,–,97.4%,105%,105%,108%,–
O=c1[nH]c(=S)[nH]c(=O)n1Cc1cccc2ccccc12,–,97.6%,–,–,99.7%,–,120%,106%,114%
CCOC(=O)C1=C(C)N2C(=NC3=C(CCCC/C3=C\c3cc(OC)c(OC)c(OC)c3)C2c2cc(OC)c(OC)c(OC)c2)S1 (stereo not given),–,60%,–,–,60.3%,–,81.2%,50%,96.5%
O=c1c2c(=NCCN3CCCC3)cc3c(=O)n(CCCN4CCOCC4)c(=O)c4ccc(c(O)n1CCCN1CCOCC1)c2c4-3,–,-8.16% (active),-4.88% (active),–,6.22% (active),1.28% (active),-55.8% (active),-17.3% (active),-10.8% (active)
CCCCC(O)Cn1ncc(C(=O)OCC)c1NC(=O)NCc1ccccc1C(F)(F)F (stereo not given),–,103%,84.7%,88.3%,89.1%,93.2%,–,–,105%
Clc1ccc2c(c1)C[C@H]1C[C@@H](c3cccs3)N2O1,–,104%,69.8%,102%,98.2%,108%,112%,–,99.7%
COCCOC1=C(Cl)C(=O)c2ccccc2C1=O,–,14.3%,-17.3% (active),–,21.6%,81.8%,35.4%,45.5%,95.6%
Cc1cc(O)cc2c1[C@H]1CC[C@]3(C)[C@@H](O)CC[C@H]3[C@@H]1C=C2,–,104%,105%,43.2%,86.9%,99.5%,108%,74.5%,–
COc1ccc(/C=N/NC(=O)c2cnn3c2NC(c2ccccc2)C3)cc1OC1CCCC1 (stereo not given),–,100%,94%,79.5%,84.1%,98.4%,–,87.9%,101%
FC(F)(F)c1ccc2c(c1)n1cnnc1c1nncn21,–,110%,88.7%,97.1%,–,101%,111%,113%,–
COc1cc2oc(-c3ccc(O)cc3)cc(=O)c2c(O)c1I,–,101%,113%,86.2%,96.7%,100%,–,126%,108%
COc1ccccc1-n1c(SCc2cc(OC)c(OC)c(OC)c2)nc2ccc(Cl)cc2c1=O,–,–,42.9%,–,31.1%,51.1%,28%,51.8%,55.1%
O=C(N/N=C(\CS(=O)(=O)c1ccccc1)c1cc2ccccc2oc1=O)c1ccccc1,–,101%,117%,100%,93.1%,106%,–,117%,107%
c1ccc2cc(-c3n(Cc4ccc5ccccc5n4)c4ccccc4[n+]3Cc3ccc4ccccc4n3)ccc2c1,–,-57.3% (active),-31.6% (active),–,6.23% (active),5.11% (active),-66.7% (active),-7% (active),7.73% (active)
COc1ccc(CSc2nc3cc(OC)c(OC)cc3c(=O)n2-c2ccc(Cl)cc2)cc1,–,103%,–,–,103%,103%,104%,104%,105%
COc1ccc(-c2[nH]ncc2Nc2cc(OC)c(OC)c(OC)c2)cc1,–,–,65.8%,12.7%,61.2%,44.1%,-11.9% (active),51.7%,48.7%
